# The source made the active and inactive calls. The call rests on the fitted dose curve; in most records, active means well fitted curve in the direction sought with a large enough effect in the repeat runs; inconclusive means weak or mixed curves; inactive means flat fitted curve, though single readings scatter.
# Assay: qHTS assay to test for compound auto fluorescence at 460 nm (blue) in HepG2 cell free culture (AID 720685)
# Conditions: Cell-free culture medium, blue autofluorescence 405/460 nm; series mostly up to 91.3 µM; fluorescence, % of fluorescent control: at the top concentration
# Excerpt: U.S. Tox21 Program National Center for Advancing Translational Sciences [NCATS] NIH Chemical Genomics Center [NCGC] U.S. Environmental Protection Agency [EPA] National Institutes of Environmental Health Sciences [NIEHS] National Toxicology Program [NTP] U.S. Food and Drug Administration [FDA] Tox21 Assay Overview: Compound auto fluorescence often interferes with screening of the compound library against various biological targets and signaling pathways. Some of these compounds may have fluorophoric properties. Such properties may interfere with the assay outputs resulting in false positives and/or negatives. To decrease such complications and ensure the compound activities are relevant in terms of biological response, the Tox21 10K compound library was screened for auto fluorescence. From the fluorophores used as reporter signals in our screening assays, the auto fluorescence equivalencies of compounds against three fluorophores have been evaluated: Triamterene, Fluorescein and Rose Bengal sodium for blue, green and red fluorescence, respectively. The fluorescence intensities were measured using Excitation/Emission wavelengths at 405/460nm, 485/535nm and 540/590nm for blue, green and red labels, respectively. This assay includes the blue fluorescence data.
# Tox21 Assay Protocol Summary: 5 uL of culture medium (MEM containing 10% FBS) per well was dispensed into black wall/clear bottom 1536-well plates using a Multidrop Combi Dispenser (ThermoFisher Scientific, Waltham, MA). After 23 nL compound or DMSO vehicle was transferred into assay plate by a pintool work station (Kalypsys, San Diego, CA), fluorescence intensities in the assay plates were measured by an Envision (PerkinElmer, Shelton, CT) plate reader using three labels for measuring blue, green and red fluorescence at […] 460, 535 and 590nm respectively.
# On the % scale 0 is the no-effect control and ±100 the full control effect.
SMILES,Potency,"fluorescence, % of fluorescent control"
CC(=O)Nc1ccc(O)cc1,inactive,
O=C1OC(OC(=O)c2cccnc2Nc2cccc(C(F)(F)F)c2)c2ccccc21 (stereo not given),,0.0483% [at 46 µM] (inactive)
CCC(C)(C)c1cc(O)c(C(C)(C)CC)cc1O,,-0.0161% (inactive)
COc1ccccc1OCCNCC(O)COc1cccc2[nH]c3ccccc3c12 (stereo not given),,-0.0338% [at 46 µM] (inactive)
C=C[C@](C)(O)CC[C@@H]1[C@@]2(C)CCCC(C)(C)[C@@H]2CC[C@@]1(C)O,,0.0904% (inactive)
Oc1c(Br)cc(Br)c2cccnc12,,-0.0188% [at 46 µM] (inactive)
CCCCOC(=O)C(C)CC (stereo not given),,-0.0151% (inactive)
CCCC(CC)CCCCCCCN (stereo not given),,-0.0123% [at 95.7 µM] (inactive)
O=C(O)c1cccc(Cl)n1,,-0.195% (inactive)
Nc1cc(Cl)c([N+](=O)[O-])cc1O,,-0.357% (inactive)
CC(C)(C)C1=CC(=O)C=C(C(C)(C)C)C1=O,,0.0409% (inactive)
COC(=O)[C@]1(C)CCC[C@@]2(C)[C@H]1CC=C1C=C(C(C)C)CC[C@@H]12,,-0.0075% (inactive)
CN(Cc1cc(Br)cc(Br)c1N)C1CCCCC1,,1.43% [at 46 µM] (inactive)
CC1(C)C(=O)N(Br)C(=O)N1Br,,-0.228% (inactive)
Cc1cc2c(C(C)C)c(O)c(O)c(C=O)c2c(O)c1-c1c(C)cc2c(C(C)C)c(O)c(O)c(C=O)c2c1O,,0.467% [at 46 µM] (inactive)
[O]=[Zr],,-0.042% (inactive)
O=C(O)CCn1c2c(c3ccccc31)C[C@H](NS(=O)(=O)c1ccc(F)cc1)CC2,,0.0365% [at 46 µM] (inactive)
CCCOc1sc(C(=O)N2CCC(c3cc(CN)ccc3F)CC2)c(C)c1Br,,-0.159% (inactive)
C=CC(=O)OCCC#N,,-0.224% (inactive)
CCN(CC)CCNc1ccc(CO)c2sc3ccccc3c(=O)c12,,-0.334% [at 46 µM] (inactive)

SMILES,Potency,"fluorescence, % of fluorescent control"
COCC(=O)O[C@]1(CCN(C)CCCc2nc3ccccc3[nH]2)CCc2cc(F)ccc2[C@@H]1C(C)C,,0.0158% [at 46 µM] (inactive)
CCCCCCC(C)Nc1ccc(Nc2ccccc2)cc1 (stereo not given),,0.268% (inactive)
S=P(N1CC1)(N1CC1)N1CC1,inactive,
O=C(Oc1ccccc1)c1cccc(C(=O)Oc2ccccc2)c1,,0.225% (inactive)
O[C@@H](c1cc(C(F)(F)F)nc2c(C(F)(F)F)cccc12)[C@H]1CCCCN1,,0.0347% [at 46 µM] (inactive)
C=C(C)C(=O)OCCC[Si](Cl)(Cl)Cl,,-0.104% (inactive)
O=C1c2c(O)ccc(O)c2C(=O)c2c(NCCNCCO)ccc(NCCNCCO)c21,,-0.123% [at 18.6 µM] (inactive)
CCCCNc1c(C(=O)OCC)c(C)nc2c1cnn2CC,,0.0243% [at 46 µM] (inactive)
NCCCCCCNCCCCCCN,,0.0274% (inactive)
CCCCCCC(C)OC(=O)COc1nc(F)c(Cl)c(N)c1Cl (stereo not given),,0.0163% (inactive)
CN1CCN(C2Cc3ccccc3Sc3ccc(Cl)cc32)CC1 (stereo not given),,0.105% [at 46 µM] (inactive)
O=C(O)Cc1ccc(OCCNC[C@H](O)c2ccccc2)cc1,,0.0663% [at 46 µM] (inactive)
CCCN(CCc1cccs1)[C@H]1CCc2c(O)cccc2C1,,-0.107% [at 46 µM] (inactive)
CNC(=O)c1cc(Oc2ccc(NC(=O)Nc3ccc(Cl)c(C(F)(F)F)c3)cc2)ccn1,,0.0476% [at 46 µM] (inactive)
Cc1cc(Nc2ccc(O)cc2)ccc1N,,-0.163% (inactive)
Clc1ccc(C(Cn2ccnc2)OCc2ccsc2Cl)c(Cl)c1 (stereo not given),,0.0497% [at 46 µM] (inactive)
Cc1occc1SSc1ccoc1C,,0.0781% (inactive)
CCN(CC)CCOc1ccc(C(O)(Cc2ccc(Cl)cc2)c2ccc(C)cc2)cc1 (stereo not given),,0.11% [at 46 µM] (inactive)
CCCCCCCCCCCCCCNCCO,,0.0575% [at 46 µM] (inactive)
CCOC(=O)COc1ccc(C)cc1,,0.0071% (inactive)
